A short description of test [1]: liver-stage malaria parasite growth inhibition, primary screen, cell-based, HepG2, luciferase luminescence, HepG2 viability (AID 624349; in the data active means parasite load remaining mostly below about 12%, no sharp cut-off; inactive means mostly above about 10%;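 further: 100% = mean of DMSO negative control wells on the same plate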). To be noted: P. berghei liver stage in HepG2, luciferase luminescence, concentration not given here; parasite load remaining: stronger effect = lower value; viability: measured here: HepG2 viability without parasites.
Test [2] is described as follows: growth inhibition of DIPG glioma cells, dose response, cell-based, SU-DIPG-XVII, MIPE5.0, CellTiter-Glo, qHTS (AID 1347060; cut-off not given, nearly all actives have AC50 up to about 26 µM;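 on AC50: cells exposed to compound for 48 hours before viability readout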). As to conditions: SU-DIPG-XVII viability, CellTiter-Glo ATP luminescence.
A short description of test [3]: growth inhibition of DIPG glioma cells, dose response, cell-based, SU-DIPG-XIII, MIPE4.0, CellTiter-Glo, qHTS (AID 1347061; cut-off not given, nearly all actives have AC50 up to about 37 µM;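 further: cells exposed to compound for 48 hours before readout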). To be noted: SU-DIPG-XIII viability, CellTiter-Glo ATP luminescence. A general note: ATP-based viability assays read luminescence as a measure of living cells.
The nature of test [4]: growth inhibition of DIPG glioma cells, dose response, cell-based, SU-DIPG-IV, MIPE4.0, CellTiter-Glo, qHTS (AID 1347063; cut-off not given, nearly all actives have AC50 up to about 30 µM;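 further: compound exposure lasted 48 hours before the viability readout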). To be noted: SU-DIPG-IV viability, CellTiter-Glo ATP luminescence.
Test [5] can be described thus: viability loss in pontine glioma line – cell-based, SU-DIPG-XXV, MIPE5.0, CellTiter-Glo, qHTS, dose response (AID 1347065; cut-off not given, nearly all actives have AC50 up to about 26 µM;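 further: cells exposed to compound for 48 hours before ATP readout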). To be noted: CellTiter-Glo ATP luminescence.
Test [6] in a line: SU-DIPG-VI glioma cell viability, MIPE4.0 library, CellTiter-Glo luminescence, qHTS (AID 1347066; cut-off not given, nearly all actives have AC50 up to about 30 µM;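 further: cells exposed to compound for 48 hours before readout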). As to conditions: CellTiter-Glo ATP luminescence.
Test [7] is described as follows: JHH-DIPG-1 glioma cell viability, MIPE5.0 library, CellTiter-Glo luminescence, qHTS (AID 1347067; cut-off not given, nearly all actives have AC50 up to about 26 µM;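 further: cells exposed to compound for 48 hours before readout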). As to conditions: JHH-DIPG-1 glioma viability, CellTiter-Glo ATP luminescence.
Test [8] can be described thus: growth inhibition of DIPG glioma cells, dose response, cell-based, SU-DIPG-XIII, MIPE5.0, CellTiter-Glo, qHTS (AID 1347064; cut-off not given, nearly all actives have AC50 up to about 23 µM). To be noted: SU-DIPG-XIII viability, CellTiter-Glo ATP luminescence.
Test [9] in a line: SU-DIPG-XXV glioma cell viability, MIPE5.0 library, qHTS (AID 1347068; cut-off not given, nearly all actives have IC50 up to about 30 µM).
A short description of test [10]: sensitizers of A549 cells to miR-34 induction, primary screen, imaging, A549 dox-inducible miR-34, nuclei and caspase counts (AID 1347080;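 active means compounds whose cell count with miR-34 switched on is under 0.7 times the count with it off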). To be noted: A549 miR-34 inducible, Hoechst nuclei count, 48 h.
The nature of test [11]: survival rescue of mitochondrial mutant cells in low glucose, primary screen, MELAS cybrids, Rieske KO mouse fibroblasts, CellTiter-Glo (AID 1508586;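 active means mean z-score across replicates of 1.96 or higher in either the MELAS or the Rieske mutant cell line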;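 further: z relative to plate mean and SD of compound and empty wells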).
Test [12] in a line: modifiers of HSF1 nuclear foci, imaging, Selleck Cancer Library (AID 1347162; in the data active means plate-normalised HSF1 focus index below about 0.46). As to conditions: human cells, at 10 µM; SSMD: measured here: HSF1 foci SSMD mean; cell count: measured here: cell number; plate-normalised HSF1 focus index: stronger effect = lower value.
Test [13] in a line: ovarian cancer cell viability with rucaparib, profiling panel, oncology-focused library, rucaparib conditional (AID 1508598). As to conditions: patient-derived ovarian cancer cells, CellTiter-Glo viability, 144 h, stronger effect = lower value.
Setting [14] is: stronger effect = lower value, cell number ratio, induced over uninduced.
Setting [15] is: measured here: relative caspase fold change +Dox/-Dox.
Setting [16] is: measured here: total cells with miR-34 induction, stronger effect = lower value.
Setting [17] is: measured here: total cells without miR-34 induction.
Setting [18] is: MELAS cybrid survival, CellTiter-Glo 48 h, stronger effect = higher value.
Setting [19] is: Rieske KO mouse fibroblast survival, CellTiter-Glo 72 h.

Results filed as inconclusive are left out. Calls of active or inactive are those of the source.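 How the source made its calls, unless noted: active means normalized viability below 100% at a tested concentration; inactive means the rest.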

`CC(=O)OC1C(C)OC(Oc2c(-c3ccc(O)cc3)oc3cc(O)cc(O)c3c2=O)C(O)C1OC(C)=O` (configuration not stated): in test [1], the parasite load remaining is 29.8% (inactive) and the viability was determined as 85%. Further, the call in [2] was inactive. The call in test [3] was inactive. For the same compound, the concentration at half-maximal activity (AC50) in test [4] was 20.9 µM (active).

On to `Cc1c[nH]c(/C=C2\C(=O)Nc3ccccc32)c1CCC(=O)O`, for which the concentration at half-maximal activity (AC50) is 14.8 µM (active) in [2], 5.9 µM (active) in test [3], 10.5 µM (active) in [5] and 16.6 µM (active) in test [7]. Also, in [6], the compound was classed as inactive.

Take `O=C(O)Cn1nnc(-c2cc(N3CCC(Oc4cc(F)ccc4Br)CC3)no2)n1`: the outcome in test [2], in test [3], in test [4], in test [8], in test [6] and in [7] was inactive. Besides, in test [9], the outcome was inactive. Moreover, the fold change was 0.885 (inactive) in [10] (setting [14]) and 0.826 in test [10] (setting [15]). For the same compound, the cell count in [10] (setting [16]) is 6300; in [10] (setting [17]) it was 7120. The z-score is -0.382 (inactive) in [11] (setting [18]) and 0.855 in test [11] (setting [19]).

For `C/C=C/C[C@@H](C)C(=O)[C@H]1C(=O)N[C@@H](C(C)C)C(=O)N(C)CC(=O)N(C)[C@@H](CC(C)C)C(=O)N[C@@H](C(C)C)C(=O)N(C)[C@@H](CC(C)C)C(=O)N[C@@H](C)C(=O)N[C@H](C)C(=O)N(C)[C@@H](CC(C)C)C(=O)N(C)[C@@H](CC(C)C)C(=O)N(C)[C@@H](C(C)C)C(=O)N1C`, the AC50 in test [2] was 8.11 µM (active); in [3], 18.7 µM (active); in [5] it was 5.74 µM (active).

As for `Cc1cn(-c2cc(NC(=O)c3ccc(C)c(Nc4nccc(-c5cccnc5)n4)c3)cc(C(F)(F)F)c2)cn1`, the AC50 in test [2] is 10.5 µM (active); in [4] it was 8.33 µM (active); in test [5], 10.5 µM (active); in [7], 11.8 µM (active). In addition, the compound was classed as inactive in [3]. The fold change is 0.874 (inactive) in [10] (setting [14]) and 0.941 in [10] (setting [15]). Further, the cell count in test [10] (setting [16]) is 1260; in test [10] (setting [17]), 1440; in test [12], 7680. Besides, in [12], the SSMD stood at 0.723. Further, the plate-normalised HSF1 focus index in test [12] was 1.05 (inactive). For the same compound, the z-score in test [11] (setting [18]) is 3.41 (active); in [11] (setting [19]) it was -0.657. For the same compound, the viability in [13] (at 0.000305 µM, OCI-C5x cells, with rucaparib 10 µM, 100% = cells with rucaparib alone) was 106% (inactive); in [13] (at 0.000305 µM, OCI-C5x cells, without rucaparib), 116% (inactive); in test [13] (at 0.000305 µM, OCI-P5x cells, with rucaparib 20 µM, 100% = cells with rucaparib alone) it was 103% (inactive); in test [13] (at 0.000305 µM, OCI-P5x cells, without rucaparib), 105% (inactive); in test [13] (at 0.00122 µM, OCI-C5x cells, with rucaparib 10 µM, 100% = cells with rucaparib alone) it was 108% (inactive); in test [13] (at 0.00122 µM, OCI-C5x cells, without rucaparib), 117% (inactive). In addition, the viability in test [13] (at 0.00122 µM, OCI-P5x cells, with rucaparib 20 µM, 100% = cells with rucaparib alone) was 100% (inactive); in test [13] (at 0.00122 µM, OCI-P5x cells, without rucaparib), 101% (inactive); in test [13] (at 0.00488 µM, OCI-C5x cells, with rucaparib 10 µM, 100% = cells with rucaparib alone), 109% (inactive); in test [13] (at 0.00488 µM, OCI-C5x cells, without rucaparib), 116% (inactive); in test [13] (at 0.00488 µM, OCI-P5x cells, with rucaparib 20 µM, 100% = cells with rucaparib alone), 103% (inactive); in [13] (at 0.00488 µM, OCI-P5x cells, without rucaparib), 98.8% (active). For the same compound, the viability was 105% (inactive) in test [13] (at 0.0195 µM, OCI-C5x cells, with rucaparib 10 µM, 100% = cells with rucaparib alone); 127% (inactive) in test [13] (at 0.0195 µM, OCI-C5x cells, without rucaparib); 102% (inactive) in test [13] (at 0.0195 µM, OCI-P5x cells, with rucaparib 20 µM, 100% = cells with rucaparib alone); 91.4% (active) in [13] (at 0.0195 µM, OCI-P5x cells, without rucaparib); 117% (inactive) in test [13] (at 0.0781 µM, OCI-C5x cells, with rucaparib 10 µM, 100% = cells with rucaparib alone); 116% (inactive) in test [13] (at 0.0781 µM, OCI-C5x cells, without rucaparib). In addition, the viability in test [13] (at 0.0781 µM, OCI-P5x cells, with rucaparib 20 µM, 100% = cells with rucaparib alone) is 98.7% (active); in [13] (at 0.0781 µM, OCI-P5x cells, without rucaparib) it was 104% (inactive); in test [13] (at 0.313 µM, OCI-C5x cells, with rucaparib 10 µM, 100% = cells with rucaparib alone), 107% (inactive); in [13] (at 0.313 µM, OCI-C5x cells, without rucaparib) it was 118% (inactive); in test [13] (at 0.313 µM, OCI-P5x cells, with rucaparib 20 µM, 100% = cells with rucaparib alone) it was 116% (inactive); in test [13] (at 0.313 µM, OCI-P5x cells, without rucaparib), 103% (inactive). Besides, the viability in test [13] (at 1.25 µM, OCI-C5x cells, with rucaparib 10 µM, 100% = cells with rucaparib alone) was 127% (inactive); in test [13] (at 1.25 µM, OCI-C5x cells, without rucaparib) it was 117% (inactive); in [13] (at 1.25 µM, OCI-P5x cells, with rucaparib 20 µM, 100% = cells with rucaparib alone) it was 97.7% (active); in test [13] (at 1.25 µM, OCI-P5x cells, without rucaparib), 91.7% (active); in test [13] (at 5 µM, OCI-C5x cells, with rucaparib 10 µM, 100% = cells with rucaparib alone), 139% (inactive); in [13] (at 5 µM, OCI-C5x cells, without rucaparib), 116% (inactive). For the same compound, the viability in [13] (at 5 µM, OCI-P5x cells, with rucaparib 20 µM, 100% = cells with rucaparib alone) is 68% (active); in [13] (at 5 µM, OCI-P5x cells, without rucaparib), 30.3% (active).

By viability is commonly meant a read-out of living cells in per cent, often relative to untreated cells. The AC50 is the midpoint of the concentration-response curve, whichever way the signal moves.

These data come from PubChem BioAssay.
